# Bioassay records from PubChem.
# Shown are actives, neighbours in structure and some others; about 2.6% of the full set was active somewhere.
# LGR2 inh = inhibitors of bursicon-induced Drosophila LGR2 receptor cAMP signaling | HEK293 LGR2, CRE-luciferase, bursicon-stimulated, 4 h | inhibition, % at 9.99 µM | 380,000 compounds, 0.35% hits | AID 720647;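 active = drop in luminescence signal, shown as inhibition above about 50% in the replicate tests, limit read from the data, passing the limit was not always enough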;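 note: agonist challenge used bursicon conditioned medium at about half maximal strength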
# TROY NFkB inh = inhibitors of TROY-dependent NF-kB signaling; Q293 LMP1-TROYcd NF-kB luciferase reporter, 4 h; 360,000 compounds, 0.98% hits; inhibition, % at 10 µM;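 active = compounds whose plate-normalised and pattern-corrected inhibition of the luciferase reporter signal at the single screening dose is 50% or more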
# EBV LMP1 NFkB = reduces LMP1-driven NF-kappaB luciferase signal | LMP1-induced NF-kappaB luciferase reporter cells, luminescence | inhibition, % at 12.5 µM | 350,000 compounds, 0.69% hits; in the data active = inhibition above about 41%
# EWS-Fli inh = blocks EWS/Fli oncoprotein-driven transcription; A673 NR0B1-luciferase reporter, viability-normalised; inhibition, % at 12.6 µM; 350,000 compounds, 0.67% hits;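 active = mean inhibition of at least 50% after viability correction, with every replicate also passing that limit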;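 note: firefly luciferase signal divided by Alamar Blue viability fluorescence both relative to DMSO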
# TWEAK-Fn14 inh = blocks TWEAK-Fn14 interaction in a reporter cell assay. AID 1159606. 360,000 compounds, 2% hits. inhibition, % at 10 µM. TWEAK-stimulated Fn14 reporter cells, luciferase luminescence, 8 h; in the data active = inhibition above about 50%
# A number is an active result; . = inactive; ? = inconclusive; / = not tested or not shown.
SMILES,LGR2 inh,TROY NFkB inh,EBV LMP1 NFkB,EWS-Fli inh,TWEAK-Fn14 inh
CC(C)CCNC(=O)C1CCN(S(=O)(=O)c2ccc3c(c2)CC(C)N3C(=O)C2CC2)CC1 (stereo not drawn),.,.,54,/,.
Cc1cc(=O)[nH]c(NN=Cc2cc(Br)ccc2O)n1,.,.,55.9,.,.
CC1(C)CC(=O)C=C(Nc2ccc3c(c2)OCCO3)C1,/,.,.,/,70
CC(=NCc1ccco1)c1c(C)[nH]n(-c2nc3ccccc3s2)c1=O,/,84,.,/,90
C[C@H](CO)N1C[C@H](C)[C@@H](CN(C)S(=O)(=O)c2ccc(F)cc2)Oc2c(NC(=O)C3CCCCC3)cccc2C1=O,.,/,/,.,/
CN(C)CC(=O)N[C@@H]1CC[C@@H](CC(=O)NCc2ccc(Cl)cc2)O[C@@H]1CO,.,/,/,.,/
CCOC(=O)[C@H]1[C@H]2COc3ccc(C)cc3[C@@H]2N2C(=O)CN(Cc3ccc(Cl)cc3)C(=O)[C@@]12C,.,.,.,.,.
O=c1c2c(nc3cc(-c4ccc(Cl)cc4)[nH]n13)CCS2,.,.,.,/,73
FC(F)(F)c1cnc(NNC(=S)Nc2ccc(Cl)cc2)c(Cl)c1,.,59,.,/,61
O=C(Nc1ccccc1)c1cc(C2CCCN(C(=O)C3CC3)C2)on1 (stereo not drawn),83.8,76.3,/,.,92.9
Cn1c(/C=C/c2ccc(Br)cc2)c([N+](=O)[O-])c(=O)n(C)c1=O,.,.,.,.,63
Oc1ccc(-c2csc(-c3cccnc3)n2)c(O)c1,?,.,.,.,53.8
COc1ccc(/C=N/Nc2nccnc2Cl)cc1,/,.,.,/,59.9
CCNC(=O)C[C@@H]1C=C[C@@H](NS(=O)(=O)c2ccc(F)cc2)[C@H](CO)O1,.,/,/,.,/
C[C@@H]1CN([C@@H](C)CO)C(=O)c2cc(NC(=O)Nc3ccc4c(c3)OCO4)ccc2O[C@@H]1CN(C)Cc1ccc(-c2ccccc2)cc1,.,/,/,.,/
Cc1ccc(S(=O)(=O)Nc2ccc3c(c2)C(=O)N([C@@H](C)CO)C[C@H](C)[C@@H](CN(C)S(C)(=O)=O)O3)cc1,.,/,/,.,/
CCN(CC)CCCNC1=C(Cl)C(=O)c2ccccc2C1=O,77.2,.,.,65.3,.
O=C(O)c1cccc(-n2cccc2/C=C2/NC(=O)N(c3ccc(Cl)cc3)C2=O)c1,.,.,.,.,.
COc1ccc(S(=O)(=O)N[C@@H]2CC[C@@H](CC(=O)N3CCN(c4ccccc4)CC3)O[C@@H]2CO)cc1,.,/,/,.,/
COc1cccc(CNc2nc3cc(-c4ccc(OC)c(OC)c4)sc3c(=O)n2C)c1,.,.,/,.,53.6
CCOC(=O)c1sc2nc3c(cc2c1N)COC(C(C)C)C3 (stereo not drawn),/,66,.,/,85
CCC(=O)N(CC)C1=C(O)c2ccccc2C(=O)C1=O,.,.,.,.,.
CC(C)C(=O)NC(c1cccc([N+](=O)[O-])c1)c1ccc2cccnc2c1O (stereo not drawn),.,.,52,.,.
Fc1cccc(Cc2c(-c3ccco3)nc3c4ccccc4ccn23)c1,.,.,/,.,51
COc1ccc(NS(=O)CCCc2ccccc2)cc1 (stereo not drawn),.,.,/,.,54.3
SMILES,LGR2 inh,TROY NFkB inh,EBV LMP1 NFkB,EWS-Fli inh,TWEAK-Fn14 inh
COc1ccc(NC(=O)Nc2ccc3c(c2)C(=O)N([C@H](C)CO)C[C@H](C)[C@H](CN(C)Cc2ccc(C(F)(F)F)cc2)OCCCC[C@@H](C)O3)cc1,.,/,/,.,/
C[C@@H]1CN([C@H](C)CO)C(=O)c2cc(C#Cc3cccnc3)cnc2O[C@@H]1CN(C)Cc1ccccc1,.,/,/,.,/
CCc1nnc(NC(=O)c2ccc(S(=O)(=O)N3CCOCC3)cc2)s1,.,.,78.5,.,.
Cc1cc(NC(=O)CSc2nc(C(C)(C)C)nc3ccccc23)no1,.,.,.,.,.
CCC(=O)Nc1c(C#N)c2nc3ccccc3nc2n1-c1ccc(C)cc1,.,.,.,.,.
CC[C@H](C)[C@@H]1NC(=O)[C@@H](CC(C)C)NC(=O)[C@H](C(C)C)NC(=O)[C@H]2CSSC[C@H](NC1=O)C(=O)N2,72,86,/,68,107
Cc1ccc2nc(NC(=O)C3CCN(S(=O)(=O)c4cccnc4)CC3)sc2c1,.,.,.,.,.
O=C(C[C@@H]1CC[C@@H]2[C@H](COC[C@@H](O)CN2C(=O)c2ccccc2F)O1)NCc1ccc(F)cc1,.,/,/,.,/
COc1ccc(NC(=O)C2Cc3c(-c4ccccc4Oc4ccccc4)ccnc3O2)cc1OC (stereo not drawn),.,.,/,.,63
COc1ccc(S(=O)(=O)Nc2ccc3c(c2)OCCO3)cc1OC,.,.,.,.,55.5
O=C(CSc1ccccn1)Nc1nonc1[N+](=O)[O-],.,67.9,.,/,68.9
COc1ccc(NC(=O)c2ccccn2)cc1OC,.,.,.,/,.
O=C(Cn1ncc(Cl)c(Cl)c1=O)NC(=O)NC1CCCCC1,96,.,.,62,104
CNc1nc(-c2ccc3c(c2)CCN3C(=O)CC(C)(C)C)c(C)s1,.,.,.,.,.
Cc1ccc(OCCCCN2CCC(C)CC2)c(Br)c1,.,.,.,/,.
O=C1C=CC(O)(c2cc(=O)c3c(O)cc(O)cc3o2)C=C1,89.3,.,.,72.9,92.2
C[C@H](CO)N1C[C@H](C)[C@H](CN(C)S(=O)(=O)c2cccs2)OCCCC[C@H](C)Oc2ccc(NC(=O)Nc3ccc(C(F)(F)F)cc3)cc2C1=O,.,/,/,.,/
CCOc1cc(/C=C2\COc3ccccc3C2=O)ccc1OCC(=O)N(C)C,.,.,.,.,78.7
C[C@@H]1CCCCO[C@@H](CN(C)S(=O)(=O)c2ccc(Cl)cc2)[C@H](C)CN([C@H](C)CO)C(=O)c2cc(NC(=O)CCC(F)(F)F)ccc2O1,.,/,/,.,/
CCCNC(=O)C[C@@H]1CC[C@H]2[C@H](COc3ccc(NC(=O)c4cc(C)on4)cc3C(=O)N2C)O1,.,/,/,.,/
O=C(COC(=O)CCN1C(=O)/C(=C\C=C\c2ccccc2)SC1=S)Nc1ccc(Br)cc1,.,.,.,.,.
